# Screening results deposited in PubChem by ICCB-Longwood Screening Facility, Harvard Medical School.
# Only a selection was taken, and hits are over-represented in it overall.
# Ba CapD inh: blocks the Bacillus anthracis CapD enzyme; purified CapD enzyme, fluorescence intensity read-out; active compounds read low; z-score (no concentration beside the values); actives 0.23% (n = 140,000); AID 492967; in the data active = z-score mostly below about -2.9, no sharp cut-off; inactive = mostly above about -1.9
# A number is an active result; 0 = inactive.
SMILES,Ba CapD inh
Cc1cc(-n2c(SCc3ccccc3Cl)nc3n[nH]c(C)c3c2=N)ccc1Cl,0
C(=Nc1ccccc1)c1ccccc1,0
CC[C@@H]1OC(=O)[C@H](C)[C@H](O[C@H]2C[C@@](C)(OC)[C@@H](O)[C@H](C)O2)[C@@H](C)[C@@H](O[C@@H]2O[C@H](C)C[C@H](N(C)C)[C@H]2O)C(C)(O)C[C@@H](C)[C@@H]2NC(COCCOC)OC([C@H]2C)[C@]1(C)O (stereo partly drawn),0
Cc1ccc(NC(=O)c2sc(=S)n3c2[nH]c(=O)c2ccccc23)c(C)c1,0
COc1ccc2c(c1)c(CC(=O)NCc1ccoc1)c(C)n2C(=O)c1ccc(Cl)cc1,0
COc1ccccc1-c1c(C)nn2c(N3CCc4ccccc43)cc(C)nc12,0
O=c1c2ccccc2c(=O)n2n1CC=CC2,0
O=C1S/C(=C/c2ccccc2Cl)C(=O)N1c1ccccc1,0
O=C(NN1S(=O)(=O)c2ccccc2S1(=O)=O)c1cccc(F)c1,-4.07
O=C1NC(=S)NC(=O)C1=C/C=C/c1ccccc1,0
CC1=NN(c2cccc(S(N)(=O)=O)c2)C(=O)C1,0
CN(C)CC(O)COc1cccc2ccccc12 (stereo not drawn),0
Nc1ccccc1C(=O)Cc1ccccc1,0
COc1ccccc1C(=O)NNC(=O)OCc1ccccc1,0
Clc1ccc(/C=N/Nc2ncnc3c2[nH]c2ccccc23)c(Cl)c1,0
CS(=O)(=O)c1ccc(C(=O)Nc2ccccc2)cc1,-2.9
O=C(NN1S(=O)(=O)c2ccccc2S1(=O)=O)c1nsnc1NCCCl,-6.3
CCc1ccccc1N(C)S(=O)(=O)c1c(C)noc1/C=C/N1CCOCC1,0
COCC(=O)Nc1ccc(-c2cn3cccnc3n2)cc1,0
CCOC(=O)CSc1nc(N)c2c(C)c(C)sc2n1,0
COc1cccc(CCOC(=O)NCCC2CCCN2C)c1 (stereo not drawn),0
Cc1csc(NC(=O)C(NC(=O)c2ccccc2)C(C)C)n1 (stereo not drawn),0
N#Cc1ccc(CSc2nc3ncccc3c(=O)n2Cc2ccccc2)cc1,-6.5
O=C(O)CCN1C(=O)/C(=C/c2ccccc2)SC1=S,0
CC1CS/C(=C(/C(=O)O)C(=O)/C=C/c2cccc(O)c2)S1 (stereo not drawn),-5.43
SMILES,Ba CapD inh
O=C(NN1S(=O)(=O)c2ccccc2S1(=O)=O)c1ccco1,-5.7
c1ccc2sc3c(-c4ccncc4)sc4ccccc4[nH]c-3nc2c1,-4.1
CCCN(CCC)C(=O)Cn1c(=O)n(CCCCC(=O)NCc2ccc3c(c2)OCO3)c(=O)c2ccccc21,0
COc1ccccc1NC(=O)C1=C(C)NC(=O)NC1c1ccc(OC)c(OC)c1 (stereo not drawn),0
COc1ccc(NC(=O)c2sc(=S)n3c2[nH]c(=O)c2ccccc23)cc1,0
O=C(O)c1cc(C=Nc2ccc(S(=O)(=O)NC3NC=CS3)cc2)c2c(c1)COCO2 (stereo not drawn),-5.2
O=C(O)c1cc2ccc(O)cc2oc1=O,0
COc1ccc(C(=O)CSc2nnc(-c3ccco3)c(-c3ccco3)n2)cc1,0
C/C(C=Nc1ccccc1)=C\Nc1ccccc1,-5
CCOC(=O)C(Cc1ccc(Cl)cc1)NC(=O)OCCc1ccccc1OC (stereo not drawn),0
O=C(NCCCN1CCOCC1)c1nn2c(C(F)(F)F)cc(-c3cccs3)nc2c1Cl,0
Cc1ccc(/C=C2/SC(=S)N(C(C)C(=O)O)C2=O)o1 (stereo not drawn),0
CC[C@H](C)[C@H]1O[C@]2(CC[C@@H]1C)C[C@@H]1C[C@@H](C/C=C(\C)C(O[C@H]3C[C@H](OC)[C@@H](O[C@H]4C[C@H](OC)[C@@H](O)[C@H](C)O4)[C@H](C)O3)[C@@H](C)/C=C/C=C3\CO[C@@H]4[C@H](O)C(C)=C[C@@H](C(=O)O1)[C@]34O)O2 (stereo partly drawn),0
N/C(Cc1ccccc1)=N\O,0
CC1=NN(c2ccccc2)C(=O)/C1=C/c1coc2ccccc2c1=O,0
Cc1ccc(S(=O)(=O)c2ccc(/C=C/c3ccco3)cc2)cc1,0
N#Cc1ccc(Oc2ccc(N3C(=O)CCC3=O)cc2)cc1,0
Cc1nn(-c2ccccc2)c(C)c1CN1CCC(NS(=O)(=O)c2cccc(Br)c2)C1 (stereo not drawn),0
CC1(C)OC(=O)C(=Cc2ccc(-c3ccccc3)o2)C(=O)O1,0
CCCCN(CCCC)CCC(=O)NN1S(=O)(=O)c2ccccc2S1(=O)=O,0
O=C(c1c(F)cccc1F)N1CCN(C(=O)c2c(F)cccc2F)CC1,0
CC(C)S(=O)(=O)C1=NSC2=NC(=O)/C(=C\c3ccco3)C(=N)N21,-3.8
O=C(O)c1ccc([N+](=O)[O-])c2c1NC(c1ccc([N+](=O)[O-])cc1)C1CC=CC21 (stereo not drawn),0
O=C(c1ccccc1)N(Cc1cc2cccc3c2n(c1=O)CCC3)c1cccc(C(F)(F)F)c1,0
O=C(Cc1ccccc1)OCC(=O)N1CCC(Cc2ccccc2)CC1,0
SMILES,Ba CapD inh
O=C(c1ccccc1)c1cc2ccc(O)cc2oc1=O,-6.3
O=c1c(N2CCC3(CC2)OCCO3)csc2ccccc12,0
COC(=O)Oc1cc2oc(=O)sc2cc1Cl,0
COc1nc(-c2ccccc2)cc(C(F)(F)F)n1,0
CC1(C)CC(=O)C2=C(C1)Nc1[nH]n(-c3ccccc3)c(=O)c1C2c1ccco1 (stereo not drawn),-4.6
CN1C(=O)C(=Cc2ccc(-c3cccc(C(=O)O)c3)o2)C(=O)N(C)C1=S,0
CCc1cc2c(=O)c(-c3ccc4c(c3)OCO4)c(C(F)(F)F)oc2c(CN(C)C)c1O,-4
CC1(C)CC(=O)C2=C(C1)Nc1ccc3ccccc3c1C2c1ccco1 (stereo not drawn),0
COc1cc(/C=C2/SC(=S)N(NC(C)=O)C2=O)ccc1O,-4.8
COc1cc(/C=c2\sc3nc4c(C)cccc4n3c2=O)cc(Br)c1OC,0
Cc1c(C(=O)O)sc2nc3n(c(=O)c12)CCC3,-5.2
CCOC(=O)C1(C/C(C)=N/NC(N)=S)CC(C)(C)OC1=O (stereo not drawn),0
O=C(Oc1ccccc1/C=C1\Sc2ccccc2C1=O)c1ccc([N+](=O)[O-])o1,0
O=C(Nc1ccc(C(=O)c2ccccc2)cc1)c1ccccc1,0
COc1ccccc1CNC(=O)COc1ccccn1,0
CN1C(=O)/C(=C/c2ccccc2Cl)Sc2ccc(C(=O)N3CCN(C(=O)c4ccco4)CC3)cc21,0
O=C(NN1S(=O)(=O)c2ccccc2S1(=O)=O)c1cc(-c2ccccc2)n[nH]1,0
CC(C)(C)c1ccc(CS(=O)(=O)CCOc2ccccc2)cc1,0
O=C1/C(=C\c2ccco2)SC(c2ccccc2)N1c1ccc(Br)cc1 (stereo not drawn),0
CCOC(=O)C(Nc1cccc(F)c1)c1ccccc1 (stereo not drawn),0
N=C(N)Sc1cn(Cc2ccccc2)c2ccccc12,-4.8
CCOc1cc2c(c([N+](=O)[O-])c1)NC(c1cccc3ccccc13)C1CC=CC21 (stereo not drawn),0
CCc1nc(CN2CCN(c3ccc(F)cc3)CC2)c(C)[nH]1,-1.8
CCSc1nnc(Cc2cc(=O)[nH]c(=O)[nH]2)n1-c1cccc(C)c1,0
O=C(Nc1ccc(Br)cc1F)c1cc(S(=O)(=O)N2CCN(Cc3ccc4c(c3)OCO4)CC2)ccc1F,0
SMILES,Ba CapD inh
Cc1ccc(N=C2NC(=O)/C(=C\c3ccc(-c4ccc(C(=O)O)cc4)o3)S2)cc1,0
COc1ccc(C2(O)CN(c3cccc(C)c3)C3=[N+]2CCCC3)cc1 (stereo not drawn),0
COc1cc2[nH]c(=S)nc(Nc3ccc(NC(C)=O)cc3)c2cc1OC,0
CC(=O)n1c(=S)[nH]c2ccccc21,-5.2
CCCOc1ccc(C(=O)NCC2(c3ccccc3)CCOCC2)cc1,0
CCOCCn1cnc2sc(C(=O)NCCN(CC)CC)c(C)c2c1=O,0
CCOC(=O)C1=C(c2ccccc2)OC(N)=C(C#N)C1c1ccc(Cl)c([N+](=O)[O-])c1 (stereo not drawn),0
COc1ccc(OC)c(-n2c3nc(=O)[nH]c(=O)c-3cc3ccccc32)c1,0
COC(=O)CCN1C(=O)/C(=C\c2ccc(O)c(OC)c2)SC1=S,0
NC(=S)N/N=C/c1ccco1,0
O=S(=O)(NCc1ccco1)c1c(F)cccc1F,0
COC(=O)c1cccc(N2C(=O)/C(=C\c3cccnc3)SC2=S)c1,0
